Among all 53,000 sequences or so, about 3,700 (7%) were called active. Only a selection was taken, and actives are over-represented in it overall. Unmarked numbers belong to inactive results.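 Rule for the calls: active = gene knockdowns whose robust z-score for IL-1 alpha signal is at least 2 or at most -2, so actives lie on both sides; inactive = the rest.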
Assay: Components of the Cytosolic LPS Sensing Pathway: Gene Identification via Genome-wide siRNA Screen;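 note: robust z of the log signal after scaling to non-targeting control siRNA wells of the plate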
Conditions: RAW264.7 macrophages, IL-1a HTRF, actives lie on both sides, screened at 100 nM (by protocol), cells primed 5 h with Pam3CSK4 first
Method in brief: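 Using IL-1a HTRF as read-out, the screen measured release from RAW264.7 cells after 48h siRNA knockdown (100 nM), 5 h Pam3CSK4 priming and 24 h cytosolic LipidA. Values were expressed relative to negative-control wells as robust z-scores.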

Question: For GCUCAGCUGUGGGUAAUACTT against Raver2, which z-score is on record?
Answer: Its z-score is -2.77 (active).

Question: With CCAACAUCUCUGUAUACUGTT against Olfr8 as the sequence, how does the z-score read?
Answer: Its z-score is 0.178.

Question: For CCUGUGGAUUACGGCCUCATT against Ube3b, which z-score is on record?
Answer: The z-score was -0.282.

Question: With GGAGACUGGAGAGCAAAAUTT against Krt18 as the sequence, how does the z-score read?
Answer: Its z-score is -1.44.

Question: Which z-score does the source give for GCACAUAGCAUCCACUCCATT against Gm4793 here?
Answer: Its z-score is -2.56 (active).

Question: Which z-score does the source give for GGAUCAACCACAUCAGCUCTT against Hrh2 here?
Answer: Its z-score is -0.838.

Question: Which z-score does the source give for GGACCAGAAAUACAUUUUCTT against Arhgef2 here?
Answer: Its z-score is -0.288.

Question: With CCAUUGAAAUUUCCAUCUGTT against Baalc as the sequence, how does the z-score read?
Answer: The z-score was 0.115.

Question: For CCACGAAGAGCAAGAAAACTT against Gm5941, which z-score is on record?
Answer: The z-score was -1.15.

Question: For GGAACAAGUAAAAUUCGUCTT against Tssk2, which z-score is on record?
Answer: Its z-score is 1.71.

Question: For GGAAGAUCCAUUUAAUGUATT against Eps15, which z-score is on record?
Answer: Its z-score is 1.14.

Question: Which z-score does the source give for GGUUGAUGCCAUGAAGUCCTT against Acyp2 here?
Answer: Its z-score is -1.22.

Question: For GGCAUUGAACAAGAAAGAATT against Mef2c, which z-score is on record?
Answer: The z-score was -0.94.

Question: Which z-score does the source give for GCUCAGAUUUGCUUUAUGATT against Ube2r2 here?
Answer: Its z-score is 0.367.

Question: Which z-score does the source give for GGAGUGAGACAAUUCUCACTT against Sprr2k here?
Answer: Its z-score is 0.555.

Question: For GGACCUGUCUUCAUUGGAGTT against Ngb, which z-score is on record?
Answer: Its z-score is 0.981.

Question: Which z-score does the source give for CGAAGAUUAAUUUUGCUCATT against Lrrtm2 here?
Answer: Its z-score is 0.316.

Question: Which z-score does the source give for CGUGCAAGCAGUGAUUUUGTT against Smpx here?
Answer: The z-score was -1.33.

Question: With GGUUGUUAAGCUGAAGCAATT against Prkacb as the sequence, how does the z-score read?
Answer: Its z-score is -0.219.

Question: For GGGAAAAGCACGUUCUUGCTT against Arl10, which z-score is on record?
Answer: The z-score was 0.34.

Question: Which z-score does the source give for CCAAUUGAAACUCUUUUCCTT against Thada here?
Answer: The z-score was 0.562.

Question: With GGACCGAUUCCACUUCAAUTT against Crygd as the sequence, how does the z-score read?
Answer: The z-score was 1.46.

Question: With UGACUUUUGGACACGAGGCTT against Trim15 as the sequence, how does the z-score read?
Answer: Its z-score is -0.159.

Question: With GGACACUGCAAAAGAGGAGTT against Defa4 as the sequence, how does the z-score read?
Answer: The z-score was 1.37.

Question: Which z-score does the source give for GCGAAAGACGAUCAAAACCTT against Scn1a here?
Answer: The z-score was 0.841.

Question: With GGUCUGGAGACAAUCAUCATT against Rnf222 as the sequence, how does the z-score read?
Answer: Its z-score is -2.47 (active).

Question: For GGAAUUCAUUGCUAUUAUGTT against Cetn3, which z-score is on record?
Answer: The z-score was 2.12 (active).

Question: Which z-score does the source give for GGCAUACCGGAAACUUGCCTT against Dnajb13 here?
Answer: The z-score was -0.266.

Question: For GCAUCCUGAGUCCGUAUCCTT against Rbm11, which z-score is on record?
Answer: Its z-score is 1.37.

Question: With CCCUAUCUUCAGGCCAUUGTT against Gm10283 as the sequence, how does the z-score read?
Answer: The z-score was -1.97.

Question: With GGGCAAGAACAACUCACUUTT against 4933404G15Rik as the sequence, how does the z-score read?
Answer: The z-score was -2.93 (active).

Question: Which z-score does the source give for CAGCGGCCGCGCUUCACCGTT against 4930404N11Rik here?
Answer: The z-score was 0.92.

Question: For GCAAUGUGUGGUAAGUAAATT against Zfp738, which z-score is on record?
Answer: Its z-score is -0.757.

Question: For GGCUUCAAAGGCAAAGUUCTT against Fbf1, which z-score is on record?
Answer: Its z-score is -1.5.

Question: With GCUCUGUUUUUAACCAUCCTT against Ccnt2 as the sequence, how does the z-score read?
Answer: Its z-score is 0.227.

Question: Which z-score does the source give for “GCAGUUGGUAUUGUUAACUTT against Maml1” here?
Answer: Its z-score is -0.0252.

Question: With GGAGACCUGAAUUUUUCAGTT against Tab2 as the sequence, how does the z-score read?
Answer: Its z-score is 0.469.

Question: Which z-score does the source give for GCAGGGAAUAGCAAACUUATT against Nfil3 here?
Answer: Its z-score is 1.18.

Question: Which z-score does the source give for GGAACUUCAUAAACACUUGTT against Oas3 here?
Answer: The z-score was -0.545.

Question: Which z-score does the source give for GGAGAGCUGUUUGACUACATT against Melk here?
Answer: The z-score was 1.45.

Question: For GGCUAAAGGCCUUCUUUUUTT against Reep3, which z-score is on record?
Answer: Its z-score is 0.622.

Question: For GGUUCGACGAAGAUCAGAGTT against Akap1, which z-score is on record?
Answer: The z-score was -0.634.

Question: With CGAGAUUAUCAGUCAAUUGTT against Tex24 as the sequence, how does the z-score read?
Answer: The z-score was 2.02 (active).

Question: For GGCUGUCACCCUACAUGACTT against Uba1, which z-score is on record?
Answer: Its z-score is 0.0469.

Question: Which z-score does the source give for GGGAAAUGUUGUAGUAGAUTT against Rars2 here?
Answer: Its z-score is 0.535.

Question: Which z-score does the source give for GGCAGGAAUCUAUAUUAAUTT against Slc17a3 here?
Answer: The z-score was 0.48.

Question: Which z-score does the source give for GAGAGGGCAUAAUGGUUUUTT against H3c3 here?
Answer: Its z-score is 4.58 (active).

Question: Which z-score does the source give for GGCUAAAUUCUACUUGAUATT against Ppfibp1 here?
Answer: Its z-score is -1.89.

Question: For GGAUGAGGGAACGUACAUUTT against Il18r1, which z-score is on record?
Answer: Its z-score is 5.74 (active).

Question: For GGAAGAGAUGAAGAAAAUGTT against Cetn1, which z-score is on record?
Answer: Its z-score is -1.01.

Question: With GCAUUUAUAUGAGAUGCAGTT against Fam210a as the sequence, how does the z-score read?
Answer: Its z-score is 0.108.

Question: Which z-score does the source give for GCGGAGUCUUUGGCUUAGATT against Lratd2 here?
Answer: Its z-score is 1.03.

Question: With GGAGUACGAGCAAAUGGUGTT against Nfkbia as the sequence, how does the z-score read?
Answer: Its z-score is 0.5.

Question: With GGAGCAAAUGAUCAAUAAATT against Serpina3b as the sequence, how does the z-score read?
Answer: The z-score was -0.364.

Question: With GGCCAUCAAGAGUUUCUUUTT against Nr0b1 as the sequence, how does the z-score read?
Answer: The z-score was 0.876.

Question: With GGGUUCACGAAAGAGUAAATT against Clcn5 as the sequence, how does the z-score read?
Answer: The z-score was -1.21.

Question: With CGAUGUGGACGAGAAGCUATT against Asap2 as the sequence, how does the z-score read?
Answer: Its z-score is -0.702.

Question: Which z-score does the source give for GGUUAAGAUUCCAGAGCCATT against Prune1 here?
Answer: The z-score was -0.297.

Question: For GGUUCAGAAUCAAUACGAGTT against Krt2, which z-score is on record?
Answer: The z-score was -0.909.

Question: For GUGACAAUGAAAAAUGUGUTT against Clec4b1, which z-score is on record?
Answer: Its z-score is -2.42 (active).

Question: Which z-score does the source give for GGCAAGCACACAAUGAUGCTT against Plin5 here?
Answer: The z-score was -0.0222.

Question: Which z-score does the source give for GGAGCAUGUAGAGGUUUACTT against Txnrd2 here?
Answer: Its z-score is 2.44 (active).

Question: With CGAUUACAUCCUUUUUGACTT against Gpn3 as the sequence, how does the z-score read?
Answer: Its z-score is -0.228.

Question: With GGAUCUGAGUGCUCUACUGTT against Kctd20 as the sequence, how does the z-score read?
Answer: The z-score was 2.08 (active).

Question: For CGGACGAUUCGUGUCAAUUTT against Ppie, which z-score is on record?
Answer: Its z-score is 0.619.

Question: For CCUGGUGCUAUGGACUAAATT against Tectb, which z-score is on record?
Answer: The z-score was -1.15.

Question: For GGAAGAUGUUAAGAGUUACTT against Slc1a3, which z-score is on record?
Answer: The z-score was -0.865.

Question: With CCAAAGGGAAGAGUUAUGCTT against Tmem126b as the sequence, how does the z-score read?
Answer: Its z-score is 2.34 (active).

Question: With GGAAGCUACAUGCUGUUCCTT against Anln as the sequence, how does the z-score read?
Answer: The z-score was 0.737.
